Data taken from the supplement of paper PMC9694430.

Tests used:
Assay in all cases: thermal shift delta Tm vs DMSO control; higher = stronger stabilization (binding)
Conditions in all cases: 12.5 µM; protein concentration 2 µM
LOC_OS01G01410-cb001 = system: LOC_OS01G01410-cb001
In short: (§1)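 Heating from 25°C to 95°C at 0.05°C/s, fluorescence was recorded for 19.5 μl wells of 2 μM E. coli-expressed, purified rice kinase domain in 100 mM potassium phosphate pH 7.5, 150 mM NaCl, 10% glycerol and 5 × SYPRO Orange with compound in DMSO. Boltzmann fits gave melting temperatures for this differential scanning fluorimetry assay. The shift reported is the mean of three replicates against the DMSO-only protein.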

LOC_OS01G02750-cb003 = system: LOC_OS01G02750-cb003
In short: as §1

LOC_OS01G10900-cb004 = system: LOC_OS01G10900-cb004
In short: as §1

LOC_OS01G13800-cb001 = system: LOC_OS01G13800-cb001
In short: as §1

LOC_OS01G14860-cb001 = system: LOC_OS01G14860-cb001
In short: as §1

LOC_OS01G21960-cb002 = system: LOC_OS01G21960-cb002
In short: as §1

LOC_OS01G39600-cb002 = system: LOC_OS01G39600-cb002
In short: as §1

LOC_OS01G48390-cb002 = system: LOC_OS01G48390-cb002
In short: as §1

LOC_OS01G51400-cb002 = system: LOC_OS01G51400-cb002
In short: as §1

LOC_OS01G52050-cb004 = system: T1, LOC_OS01G52050-cb004
T1 sequence (whole entry): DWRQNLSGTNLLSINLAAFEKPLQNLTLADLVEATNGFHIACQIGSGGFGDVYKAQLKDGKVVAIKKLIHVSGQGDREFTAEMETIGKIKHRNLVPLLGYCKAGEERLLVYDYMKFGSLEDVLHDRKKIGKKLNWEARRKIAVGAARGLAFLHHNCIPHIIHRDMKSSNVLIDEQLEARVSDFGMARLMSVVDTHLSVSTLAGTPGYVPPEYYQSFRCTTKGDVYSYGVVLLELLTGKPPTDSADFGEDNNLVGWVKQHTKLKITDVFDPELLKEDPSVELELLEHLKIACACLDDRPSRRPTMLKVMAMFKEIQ
In short: as §1

LOC_OS01G57100-cb003 = system: LOC_OS01G57100-cb003
In short: as §1

LOC_OS01G60330-cb001 = system: LOC_OS01G60330-cb001
In short: as §1

LOC_OS01G60700-cb002 = system: LOC_OS01G60700-cb002
In short: as §1

LOC_OS01G63280-cb003 = system: LOC_OS01G63280-cb003
In short: as §1

LOC_OS01G67340-cb003 = system: LOC_OS01G67340-cb003
In short: as §1

LOC_OS01G70970-cb002 = system: LOC_OS01G70970-cb002
In short: as §1

LOC_OS02G07810-cb001 = system: LOC_OS02G07810-cb001
In short: as §1

LOC_OS02G08530-cb003 = system: LOC_OS02G08530-cb003
In short: as §1

LOC_OS02G14120-cb001 = system: LOC_OS02G14120-cb001
In short: as §1

LOC_OS02G17970-cb001 = system: LOC_OS02G17970-cb001
In short: as §1
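Note: purified Escherichia coli-expressed rice kinase domain construct.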

SMILES	thermal shift delta Tm (LOC_OS01G01410-cb001) [°C]	thermal shift delta Tm (LOC_OS01G02750-cb003) [°C]	thermal shift delta Tm (LOC_OS01G10900-cb004) [°C]	thermal shift delta Tm (LOC_OS01G13800-cb001) [°C]	thermal shift delta Tm (LOC_OS01G14860-cb001) [°C]	thermal shift delta Tm (LOC_OS01G21960-cb002) [°C]	thermal shift delta Tm (LOC_OS01G39600-cb002) [°C]	thermal shift delta Tm (LOC_OS01G48390-cb002) [°C]	thermal shift delta Tm (LOC_OS01G51400-cb002) [°C]	thermal shift delta Tm (LOC_OS01G52050-cb004) [°C]	thermal shift delta Tm (LOC_OS01G57100-cb003) [°C]	thermal shift delta Tm (LOC_OS01G60330-cb001) [°C]	thermal shift delta Tm (LOC_OS01G60700-cb002) [°C]	thermal shift delta Tm (LOC_OS01G63280-cb003) [°C]	thermal shift delta Tm (LOC_OS01G67340-cb003) [°C]	thermal shift delta Tm (LOC_OS01G70970-cb002) [°C]	thermal shift delta Tm (LOC_OS02G07810-cb001) [°C]	thermal shift delta Tm (LOC_OS02G08530-cb003) [°C]	thermal shift delta Tm (LOC_OS02G14120-cb001) [°C]	thermal shift delta Tm (LOC_OS02G17970-cb001) [°C]
O=C1NC(=O)C(=Cc2ccc(-c3ccc(F)cc3)o2)S1 (stereo in doubt)	0.61	1.08	0.58	0.53	0.85	1.54	0.11	0.58	0.18	0.58	3.43	0.21	0.92	0.52	1.18	0.36	1.67	1.15	0.34	1.28
CCCCCCCCCCCCCCCCCCOP(=O)([O-])OC1CC[N+](C)(C)CC1 [Perifosine (KRX-0401)]	-2.46	-3.08	-2.19	-2.02	-1.55	-1.07	-4.67	-1.63	-3.01	-2.26	-2.51	-0.68	-0.73	-3.09	-1.14	-3.45	-0.99	-1.07	-2.06	-0.45
CNc1nc(Nc2cnn([C@H]3CCN(C4COC4)C[C@@H]3F)c2Cl)ncc1C(F)(F)F	0.23	0.99	0.28	0.15	0.15	1.33	0.09	1.82	0.18	1.16	0.76	2.09	0.99	0.1	0.67	1.35	0.49	2.55	2.26	0.35
Cn1c2ccccc2c2c3c(c4c5ccccc5n(CCC#N)c4c21)CNC3=O	2.6	2.74	0.09	1.15	4.78	2.78	3.54	1.96	0.8	3.9	2.09	2.57	-1.36	1.14	4.81	3.29	2.07	5.99	9.45	3.31
COc1cc(N2CCC(N3CCN(C)CC3)CC2)ccc1Nc1ncnc(Nc2ccccc2S(=O)(=O)C(C)C)n1	0.27	1.86	0.08	-0.11	0.33	0.28	0.25	0.94	0.37	0.61	1.39	0.48	0.92	0.72	0.5	0.84	0.26	1.76	3.1	0.11
